Source: PubChem (several laboratories)
KCC2 mod – KCC2 cotransporter modulators, thallium flux, primary screen, cell-based, HEK293 KCC2, FluoZin-2 fluorescence, MLSMR. Solute carrier family 12 member 5 (Homo sapiens), Q9H2X9. KCC2 cells, thallium flux FluoZin-2 fluorescence. B-score of Tl+ flux slope (higher = more flux/activation; lower = inhibition) at 10 µM. 190,000 compounds, 2.2% hits. AID 1456, 2008;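 active = thallium flux slope and its plate-corrected score both differing from the plate sample mean at a set confidence after two filtering rounds, in either direction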;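 note: slope of fluorescence scaled to starting intensity during 10 to 20 s after thallium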
Target sequence (Q9H2X9 whole entry, looked up): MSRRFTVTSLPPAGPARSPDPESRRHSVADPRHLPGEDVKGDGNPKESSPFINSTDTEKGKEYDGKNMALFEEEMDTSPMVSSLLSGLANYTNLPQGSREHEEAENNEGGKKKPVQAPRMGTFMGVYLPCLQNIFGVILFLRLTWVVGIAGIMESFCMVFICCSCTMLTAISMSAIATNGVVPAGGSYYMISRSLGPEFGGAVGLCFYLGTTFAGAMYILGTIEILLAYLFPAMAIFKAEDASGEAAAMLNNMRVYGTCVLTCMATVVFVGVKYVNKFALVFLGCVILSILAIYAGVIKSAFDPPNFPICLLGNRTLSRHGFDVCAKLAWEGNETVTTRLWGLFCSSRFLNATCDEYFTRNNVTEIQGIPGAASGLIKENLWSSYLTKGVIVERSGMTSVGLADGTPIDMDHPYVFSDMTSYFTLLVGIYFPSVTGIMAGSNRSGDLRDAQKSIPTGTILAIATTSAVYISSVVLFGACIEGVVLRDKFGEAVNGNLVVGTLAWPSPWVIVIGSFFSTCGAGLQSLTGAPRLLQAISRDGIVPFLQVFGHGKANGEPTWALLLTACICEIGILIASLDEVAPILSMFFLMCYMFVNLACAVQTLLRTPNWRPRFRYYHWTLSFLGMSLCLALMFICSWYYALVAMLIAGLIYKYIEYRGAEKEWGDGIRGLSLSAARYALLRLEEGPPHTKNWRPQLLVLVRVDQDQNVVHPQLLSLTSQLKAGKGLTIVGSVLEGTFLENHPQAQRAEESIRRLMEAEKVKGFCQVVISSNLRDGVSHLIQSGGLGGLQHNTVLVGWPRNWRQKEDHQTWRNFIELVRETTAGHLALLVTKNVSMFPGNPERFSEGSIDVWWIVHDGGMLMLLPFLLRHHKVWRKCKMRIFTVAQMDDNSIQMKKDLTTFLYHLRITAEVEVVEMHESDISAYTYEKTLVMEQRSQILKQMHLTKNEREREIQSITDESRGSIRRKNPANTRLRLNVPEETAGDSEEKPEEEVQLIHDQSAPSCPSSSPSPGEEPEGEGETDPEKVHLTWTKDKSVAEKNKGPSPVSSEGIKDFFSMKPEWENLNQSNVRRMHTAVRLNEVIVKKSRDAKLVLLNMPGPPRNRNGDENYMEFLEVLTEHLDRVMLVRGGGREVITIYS
Calb FLC – C. albicans growth inhibition with fluconazole, primary screen, CaCi-2 strain, Alamar Blue fluorescence. C. albicans CaCi-2 (fluconazole-resistant clinical isolate) + fluconazole, 48 h. growth inhibition, % (concentration not given with the values). 300,000 compounds, 0.57% hits;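 active = growth inhibition above about 58% in most replicates, limit read from the data, passing the limit was not always enough; inconclusive = exactly half the replicates above a set limit; inactive = most replicates below a set limit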;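 note: all wells also contain fluconazole at 8 µg/ml as a sub-toxic cotreatment; 0% = median of DMSO wells and 100% = median of geldanamycin control wells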
Efflux pump mplx – inhibitors of Candida efflux pumps in yeast, primary screen, S. cerevisiae, Nile Red, multiplex. inhibition, % at 10 µM. S. cerevisiae Candida pump triplex. 330,000 compounds, 0.44% hits;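 active = plate passing quality check with inhibition over a set limit, or well fluorescence over plate mean plus 4 SD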;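 note: Nile Red retained in pooled yeast measured as flow cytometry median fluorescence; 0% = buffer negative control and 100% = Enniatin B positive control; higher means more Nile Red kept so more efflux inhibition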
H9c2 protect – cardioprotection against H2O2-induced cell death, primary screen, uHTS, H9c2 cells, ATPLite luminescence; H9c2 cardiomyocytes, H2O2 injury protection, 2 h; protection from H2O2 cell death, % at 20 µM; AID 588492, 2011; 360,000 compounds, 0.63% hits;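 active = compounds giving at least 50% protection of heart cells from peroxide-induced death in the single-dose screen, raw or plate-pattern-corrected value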;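 note: 0% = DMSO wells with peroxide and 100% = DMSO wells without peroxide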
PHOSPHO1 inh – PubChem AID 1565 | Phosphoethanolamine/phosphocholine phosphatase (Homo sapiens), Q8TCT1 | recombinant PHOSPHO1, absorbance phosphatase assay | inhibition, % at 13.3 µM | 290,000 compounds, 1.1% hits; in the data active = inhibition above about 60%
KCC2 sec1 – KCC2 modulators in sodium-free buffer, confirmation, cell-based, HEK293 KCC2, thallium flux, secondary assay. normalised thallium flux (F/F0 slope) at 10 µM. FluoZin2 fluorescence; active compounds read high. AID 1713, 2009. shares compounds with KCC2 mod. 3,700 compounds, 15% hits;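 active = thallium flux slope above the same plate's solvent-only control mean plus 3 SD; inconclusive = the two replicate wells disagree; inactive = no significant difference from solvent-only control wells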
KCC2 bumet counter – thallium flux persisting under bumetanide in KCC2 cells, confirmation, counter-screen for KCC2 modulator project, cell-based, HEK293 KCC2, FluoZin2, secondary assay 3. shares compounds with KCC2 mod. HEK293-KCC2 + bumetanide/ouabain; active compounds read high. normalized thallium flux at 10 µM. 3,700 compounds, 49% hits;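 active = thallium entry rate above the same plate's blocked-transporter control wells by more than 3 SD; inconclusive = the two repeat wells disagree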;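 note: raw slope of fluorescence over initial fluorescence between 10 and 20 s after thallium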
KCC2 sec2 – KCC2 modulators without ouabain present, confirmation, cell-based, HEK293 KCC2, thallium flux, FluoZin2, secondary assay 2. 3,700 compounds, 23% hits. thallium flux FluoZin2 fluorescence; actives lie on both sides; F/F0 rise rate, 10–20 s post-thallium. normalized thallium flux at 10 µM. shares compounds with KCC2 mod;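 active = thallium flux slope more than 3 SD above or below the plate's solvent-only control mean, mostly below; inconclusive = the two repeat wells disagreed; inactive = no significant shift from solvent-only controls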;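 note: raw slope with 0.1% DMSO as baseline and bumetanide as block control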
HEK counter1 – thallium flux modulation in parental HEK cells, confirmation, counter-screen for KCC2 modulator project, cell-based, counterscreen 1. shares compounds with KCC2 mod. HEK293 parental cells, thallium flux FluoZin2, ouabain; baseline-ratio fluorescence slope, 10–20 s after thallium. thallium flux rate (normalised fluorescence) at 10 µM. 3,700 compounds, 46% hits. AID 1716, 2009;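 active = thallium flux rate significantly above the same plate's solvent-only control wells, beyond their mean plus 3 SD; inconclusive = the two replicate wells gave conflicting results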
KCC2 retest ouab – KCC2 inhibitors and activators, ouabain retest, confirmation, HEK-KCC2 cells. shares compounds with KCC2 mod. HEK293-KCC2, thallium flux FluoZin2 fluorescence; bidirectional: low = inhibitor, high = activator. raw Tl+ flux slope (below DMSO = inhibition, above = activation) at 10 µM. 3,700 compounds, 48% hits;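 active = thallium flux slope beyond 3 SD from same-plate DMSO control mean in most replicates, usually higher, sometimes lower; inconclusive = repeat tests gave conflicting results; inactive = no significant difference from controls in most replicates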;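 note: slope of initial-normalized fluorescence between seconds 10 and 20 after thallium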
HEK counter2 – native HEK Tl+ uptake effects, second counter-screen – HEK cells, counterscreen 2, counter-screen for KCC2 modulator project, confirmation. thallium flux slope at 10 µM. shares compounds with KCC2 mod. HEK293 parental, thallium flux FluoZin-2 fluorescence slope. 3,700 compounds, 33% hits;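 active = thallium flux slope above the same plate's solvent-control mean plus 3 SD in both duplicate wells; inconclusive = duplicate wells that disagreed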;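 note: run without ouabain in cells lacking the KCC2 cotransporter; slope of fluorescence scaled to its starting value between 10 and 20 s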
An asterisk follows results filed as active; ? = inconclusive; · = not tested or not shown. Hits are enriched below; roughly 3.3% of the tested compounds scored in any of these assays.

SMILES | KCC2 mod | Calb FLC | Efflux pump mplx | H9c2 protect | PHOSPHO1 inh | KCC2 sec1 | KCC2 bumet counter | KCC2 sec2 | HEK counter1 | KCC2 retest ouab | HEK counter2
O=C(NCc1ccc(F)cc1)C(=O)Nc1nc(C23CC4CC(CC(C4)C2)C3)cs1 | 8.93* | 2.6 | 0.0 | 6.4 | -7.4 | 0.00539 | 0.0377* | 0.0331 | 0.0213* | 0.0344* | 0.0177*
Fc1cccc2sc(Nc3nnc(-c4ccccc4)o3)nc12 | · | -1.1 | -0.1 | -29.1 | 0.5 | · | · | · | · | · | ·
CCc1nnc(NC(=O)c2ccc(S(=O)(=O)N(CC(C)C)CC(C)C)cc2)o1 | 5.08* | · | -0.1 | 41.8 | 19.4 | 0.0121* | 0.0191* | 0.0302 | 0.01* | 0.0217* | 0.00988
CO/N=C/C1C(=O)NN=C1c1ccccc1 (centres undefined) | -0.56 | -12.4 | 0.1 | 5.8 | 15.0 | · | · | · | · | · | ·
COc1ccc2c(c1)C(C)=CC(C)(C)N2S(=O)(=O)c1ccc(C)cc1 | -1.45 | 15.5 | 0.1 | -22.1 | 14.6 | · | · | · | · | · | ·
COc1ccc(C)cc1NC(=O)CCC(=O)Nc1nnc(C2CCCCC2)s1 | · | -17.7 | 0.1 | -5.7 | 26.3 | · | · | · | · | · | ·
COc1ccc(C)cc1NC(=S)NNC(=O)c1ccccc1Cl | · | · | -0.1 | -9.5 | 45.1 | · | · | · | · | · | ·
N=C1C(c2nc3ccccc3s2)=C(O)CN1Cc1ccco1 | 3.61* | -3.1 | -0.1 | 0.2 | 23.8 | 0.00622 | ? | 0.0295 | 0.00754 | 0.0179 | 0.0108
O=C(Cn1nnc2c(cnn2-c2ccccc2)c1=O)N1CCN(c2ccccc2F)CC1 | -5.48* | -10.6 | 0.1 | -3.1 | -4.9 | 0.00576 | ? | 0.0205* | 0.00681 | 0.0143* | 0.00916
O=c1c2cc(Br)ccc2nc(-c2ccc(Cl)cc2)n1O | · | 23.8 | -0.4 | 6.0 | 32.7 | · | · | · | · | · | ·
N#Cc1c(Cl)nc(SCc2ccccc2)nc1-c1ccccc1 | -4.91* | · | 0.1 | · | 95.9* | 0.0055 | 0.00391 | 0.0236* | 0.00549* | 0.014* | 0.00834*
O=C(CN1c2ccccc2Sc2ccccc21)NNC(=O)Nc1cccc(Cl)c1 | 0.549 | 1.4 | -0.1 | 5.5 | -2.2 | · | · | · | · | · | ·
Cc1ccc2c(CSc3nnnn3C)cc(=O)oc2c1 | 0.41 | -12.2 | -0.1 | 4.4 | 43.7 | · | · | · | · | · | ·
O=C(CCC1CCCN(C(=O)c2ccsc2)C1)NCc1ccc(F)c(F)c1 (centres undefined) | · | -6.6 | 0.0 | -4.5 | 58.4 | · | · | · | · | · | ·
COc1ccccc1CNC(=O)CSc1ccc(-c2cccs2)nn1 | -4.26* | -28.1 | 0.0 | 0.3 | -12.4 | 0.00628 | 0.00568 | 0.0328 | 0.00407 | 0.0154* | 0.0112
COc1cccc(CNC(=O)CSc2ccc(-c3cccs3)nn2)c1 | -3.17* | -3.8 | -0.1 | -6.1 | 32.5 | 0.015 | 0.00532 | ? | 0.00717 | 0.0143 | 0.0103
COC(=O)Cc1[nH]n(-c2ccccc2)c(=O)c1C=Nc1ccc(C)cc1 | 1.82 | -4.1 | -0.1 | -3.4 | 11.9 | · | · | · | · | · | ·
O=C(Nc1ccccc1)Nc1ncc(C(F)(F)F)cc1Cl | · | · | · | -4.0 | · | · | · | · | · | · | ·
COC(=O)c1ccc(COC(=O)C2CCN(S(=O)(=O)c3ccc(C)c(C)c3)CC2)o1 | · | 0.2 | -0.1 | 4.6 | · | · | · | · | · | · | ·
CC(C)(C)OC(=O)NCc1ccc(NC(=O)c2nc[nH]c2C(=O)NCCNC(=O)c2[nH]cnc2C(=O)Nc2ccc(CNC(=O)OC(C)(C)C)cc2)cc1 | · | · | 0.5 | 38.2 | · | · | · | · | · | · | ·
Cc1nc(-c2nc(-c3c(C(=O)NNC(=O)c4ccc(Cl)cc4)noc3C)cs2)cs1 | 103* | 20.5 | 0.0 | 34.7 | 27.3 | 0.0432* | 0.149* | 0.0422 | ? | 0.0921* | 0.0214*
CC(=O)c1cccc(Nc2nc(-c3sc(C)nc3C)cs2)c1 | · | ? | 0.1 | 41.1 | · | · | · | · | · | · | ·
CC(C)Oc1ccccc1OCCCOc1cccc2cccnc12 | -3.75* | ? | 0.1 | 0.5 | -21.2 | 0.00713 | 0.00487 | ? | 0.00637 | 0.0168* | 0.0103
O=[N+]([O-])c1ccc(S(=O)(=O)Nc2nc(-c3ccccc3)cs2)cc1 | · | 26.6 | -0.1 | -6.9 | · | · | · | · | · | · | ·
COc1cccc(CN(C)C(=O)CCN=C2NS(=O)(=O)c3ccccc32)c1 | · | · | -0.2 | 7.1 | · | · | · | · | · | · | ·
SMILES | KCC2 mod | Calb FLC | Efflux pump mplx | H9c2 protect | PHOSPHO1 inh | KCC2 sec1 | KCC2 bumet counter | KCC2 sec2 | HEK counter1 | KCC2 retest ouab | HEK counter2
O=C(Cc1ccc2c(c1)OCCO2)Nc1cc(Cl)ccc1N1CCOCC1 | · | · | · | 0.2 | · | · | · | · | · | · | ·
O/C(=C\c1ccc2ccccc2n1)c1ccc(O)cc1O | -5.07* | 2.4 | 0.1 | -26.3 | 16.8 | 0.00579* | 0.00548 | 0.0294 | 0.00747 | 0.0144* | 0.0111
C=CCN1CCc2c(cc(O)c(O)c2Cl)C(c2ccccc2)C1 (centres undefined) | -2.99* | · | -0.1 | 75.5* | 8.5 | 0.0062 | 0.00527 | 0.0287 | 0.00784 | 0.0184 | 0.0106
CCc1ccc(OCCNC(=O)c2cc(SC)ccc2Cl)cc1 | -6.29* | -4.9 | 0.0 | -7.9 | 1.5 | 0.00668 | 0.00528 | 0.0251* | 0.00707 | ? | 0.0111
CC(=O)c1cccc(NC(=O)COC(=O)COc2c(Cl)cc(Cl)c3ccc(C)nc23)c1 | 4.6* | -3.0 | 0.0 | 27.9 | -3.4 | 0.0103 | 0.0192* | 0.0319 | 0.0128* | 0.025 | 0.0113*
CCN1CCN(c2nn3c(=O)c4ccccc4nc3c3ccccc23)CC1 | 0.474 | -0.7 | 0.0 | 38.1 | 48.9 | · | · | · | · | · | ·
N#CC1=C(N)NC(SCc2ccccc2)=C(C#N)C12CCCCC2 | -3.16* | 19.7 | -0.2 | -11.3 | 15.8 | 0.00566 | 0.0046 | ? | 0.00723 | 0.0171 | 0.0106
O=C(COc1ccc(S(=O)(=O)N2CCOCC2)cc1)NC1CC1 | · | -1.0 | 0.1 | 3.0 | 27.0 | · | · | · | · | · | ·
O=C(COC(=O)CNC(=O)c1ccc(Cl)cc1Cl)NCc1ccco1 | · | -0.8 | 0.0 | 4.0 | · | · | · | · | · | · | ·
COCCN(CCOC)C(=O)c1ccc(NS(=O)(=O)c2ccc3c(c2)OCCO3)cc1 | · | -6.5 | -0.2 | 1.9 | 27.4 | · | · | · | · | · | ·
